High-throughput results: PubChem, several laboratories
In the library only some 3.8% were active in any assay of this set; here they are far more common.
GDH-TPI counter = inhibits GDH-TPI coupling enzymes, artifact for Mtb FBA screen; inhibition, % at 4.8 µM; 1.2% of 360,000 active; AID 588335; GDH-TPI coupled enzyme counterscreen, NADH absorbance; in the data active = inhibition above about 30%;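 also: 0% = DMSO wells and 100% = wells lacking the enzyme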
Mtb hypoxia inh = reduces hypoxia-regulated biosensor signal in M. tuberculosis; M. tuberculosis hypoxia-regulated fluorescent reporter, fluorescence; fluorescence inhibition, % (concentration not given with the values); 0.1% of 300,000 active; in the data active = fluorescence inhibition mostly above about 23%, no sharp cut-off; inactive = mostly below about 17%
Mtb FBA inh = inhibitors of M. tuberculosis fructose-bisphosphate aldolase; P9WQA3; purified M. tuberculosis FBA, fluorescence read-out; inhibition, % at 1 µM; 2.3% of 360,000 active; AID 588726; in the data active = inhibition above about 27%;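 also: 0% = vehicle and 100% = reference inhibitor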
Target sequence (P9WQA3 whole entry, looked up): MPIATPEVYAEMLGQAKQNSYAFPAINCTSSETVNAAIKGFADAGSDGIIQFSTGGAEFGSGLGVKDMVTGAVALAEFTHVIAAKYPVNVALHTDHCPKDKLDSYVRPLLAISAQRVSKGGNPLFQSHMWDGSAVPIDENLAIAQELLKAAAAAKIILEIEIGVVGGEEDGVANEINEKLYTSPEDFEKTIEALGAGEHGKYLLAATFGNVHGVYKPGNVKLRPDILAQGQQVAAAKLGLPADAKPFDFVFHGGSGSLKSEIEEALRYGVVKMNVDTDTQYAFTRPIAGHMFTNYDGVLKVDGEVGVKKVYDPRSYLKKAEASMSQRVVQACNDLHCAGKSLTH
PrP 5UTR inh = inhibition of PrP 5' UTR reporter expression; 0.35% of 340,000 active; inhibition, % (test concentration not listed); cell-based PrP 5' UTR mRNA reporter, plate reader; in the data active = inhibition above about 52%; also: 0 = median of the neutral control wells
Yp Topo-I inh = inhibitors of Yersinia pestis topoisomerase I; Y. pestis Topo-I cleavage product accumulation, plate reader; activity, % at 10 µM; 0.064% of 360,000 active; AID 504884; in the data active = activity above about 50%, passing the limit was not always enough
PrPC TRFRET = inhibitors of human cell surface prion protein PrPC; P04156; TR-FRET read-out; inhibition, % at 13.8 µM; 0.43% of 370,000 active; AID 720596; in the data active = inhibition above about 24%; also: 0% = median of the test wells and 100% = reference compound wells
* marks the source's active call; other numbers are inactive results; / = no result given; + = active, no number; ! = not confirmed by another sample.

SMILES | GDH-TPI counter | Mtb hypoxia inh | Mtb FBA inh | PrP 5UTR inh | Yp Topo-I inh | PrPC TRFRET
Cc1ccc(/C=C2\CCOC2=O)cc1 | 2 | 0 | -2 | -19 | 1 | -4
CCCC1Cc2[nH]c(=O)c(C#N)cc2CO1 (stereo not drawn) | 30 | 9 | 126* | / | -9 | -3
CC1CN(C(C)CO)C(=O)c2cccc(NC(=O)C3CC3)c2OC1CN(C)Cc1ccncc1 (stereo not drawn) | / | 14 | / | / | / | /
Cc1ccc([N+](=O)[O-])c(C(=O)NN=Cc2cccs2)c1 | / | -3 | / | / | / | /
CCOc1ccc(C=NNc2nc(=O)[nH]nc2C)cc1OC | / | 15 | / | / | / | /
COc1ccccc1C=NNC(=O)c1ccc(-c2ccccc2)cc1 | / | -16 | / | / | / | /
COc1ccc(NC(=O)c2ccc(-c3ccc(C(C)=O)cc3)o2)cn1 | 32* | 1 | 19 | -17 | 1 | -1
COCCn1c(C)cc(C=NNC(=O)c2cccnc2)c1C | / | 12 | / | / | / | /
Cc1cc(C)n(C(=O)C(C#N)=NNc2ccccc2[N+](=O)[O-])n1 | / | 9 | / | / | / | /
CC(C)CC(NC(=O)c1[nH]cnc1C(=O)Nc1ccc(Cl)cc1)C(=O)OC(C)(C)C (stereo not drawn) | / | 16 | / | / | / | /
Cc1cc(N/N=C/c2ccc(O)cc2)nc(NS(=O)(=O)c2ccccc2)n1 | 74* | / | -1 | -13 | 1 | -1
CCC(C)c1ccc(OCCn2cc(C=NNC(=O)CSc3nnc(C)s3)c3ccccc32)cc1 (stereo not drawn) | / | 3 | / | / | / | /
O=C1N=C(N2CCN(c3ccccc3)CC2)S/C1=C/c1ccco1 | 34* | 3 | -1 | 14 | 28 | -3
CC(C)NC(=O)N(C)CC1Oc2ccc(NC(=O)c3ccncc3)cc2C(=O)N(C(C)CO)CC1C (stereo not drawn) | / | 18 | / | / | / | /
CCN1C(=O)C(=CN2CC(C)CC(C)C2)SC1=S (stereo not drawn) | / | 8 | / | / | / | /
COc1cc2c(cc1O)CCC1C2CC[C@]2(C)C(O)CCC12 (stereo partly drawn) | / | 2 | / | / | / | /
O=[N+]([O-])c1cccc(-c2ccc(C=NNC(=S)Nc3ccccc3)o2)c1 | / | -9 | / | / | / | /
N#C/C(=C(/O)COc1ccccc1)c1nc2ccccc2s1 | 29 | 1 | 0 | -31 | -2 | -1
CCN(CC)c1ccc(/C=N/N2CCN(c3ccccc3OC)CC2)cc1 | 37* | / | 1 | -1 | -12 | 8
CCN(CC)CCOC(=O)c1ccccc1Br | 2 | -4 | 3 | -4 | -1 | -2
O=C(O)c1cnc2[nH]c3ccccc3n2c1=O | 36* | 14 | 176* | -10 | 2 | 8
CC(=NNc1nc2ccccc2[nH]1)c1cc2ccccc2o1 | / | 0 | / | / | / | /
N#C/C(=C\c1ccc(O)cc1)C(=O)O | 35*! | / | -1 | -15 | 4 | -5
Cc1nc2ccc(NC(=O)c3cccnc3)cc2s1 | 1 | 14 | 0 | -15 | 1 | 1
CC(/C=N/NC(=O)c1sc(N)nc1C)=C\c1ccccc1 | 37* | / | -4 | -72 | 8 | -18
SMILES | GDH-TPI counter | Mtb hypoxia inh | Mtb FBA inh | PrP 5UTR inh | Yp Topo-I inh | PrPC TRFRET
O=C(O)CC1S/C(=N/N=Cc2ccc(-c3ccccc3[N+](=O)[O-])o2)NC1=O (stereo not drawn) | / | 14 | / | / | / | /
CCN(CC)CCOc1ccc(C=NNc2nc3c([nH]2)c(=O)n(C)c(=O)n3C)cc1 | 44* | 14 | 0 | -15 | 4 | -7
CCCCc1cc(=O)oc2cc(O)cc(O)c12 | 9 | 10 | 129* | -17 | 2 | 7
C#CCOCCOCCOCCNc1nc(N2CCN(C(=O)C(Cc3ccc(O)cc3)n3cc(CCO)nn3)CC2)nc(N2CCN(C(=O)C(C(C)C)n3cc(CCO)nn3)CC2)n1 (stereo not drawn) | / | 5 | / | / | / | /
C/C(=N\NC(=O)c1c([N+](=O)[O-])c(C)nn1C)c1ccc(NC(=O)C2CCCC2)cc1 | 8 | / | -1 | 67* | 5 | 4
Cc1c(CC(=O)NCCCCCC(=O)O)c(=O)oc2cc3c(cc12)CCC(C)(C)O3 | 11 | 9 | 187* | -9 | -4 | 8
Cc1ccc(N2CCCn3c2cc(C)c(C#N)c3=O)cc1C | 39* | 8 | 5 | -10 | 11 | -1
C=CCSc1nc(N)c(C(=O)Nc2ccccc2OC)cc1C(=O)Nc1ccccc1 | 37* | / | 3 | -6 | 7 | -8
C=CCn1c(O)c(N=NC(=S)Nc2cccc(OC)c2)c2ccccc21 | 35* | 15 | -10 | 38 | -4 | 3
O=C(N/N=C/c1ccc(Cl)s1)c1ccccc1[N+](=O)[O-] | 31* | / | 0 | -33 | -8 | -8
CC(CCC(=O)O)C1CCC2C3C(O)CC4CC(O)CC[C@]4(C)C3CC[C@]12C (stereo partly drawn) | / | 4 | / | / | / | /
CCOc1ccccc1N(C)C(=O)c1cc2c(=O)n(CC)c3ccccc3c2s1 | 42* | 14 | 4 | / | 3 | 13
O=C(Cc1ccccc1)NN=Cc1ccc([N+](=O)[O-])s1 | / | 2 | / | / | / | /
Cc1nn(-c2ccc3ccccc3c2)c(=O)c2ccccc12 | 9 | 3 | 1 | -67 | -7 | -12
O=C(NCCc1ccccc1)c1ccc(=O)oc1 | 75* | 5 | 1 | -11 | 10 | -6
O=C(OCC(=O)N1CCc2ccccc2C1)c1ccc(O)cc1 | 4 | -3 | -2 | -23 | 7 | -4
CC(=NNS(=O)(=O)c1ccc(C)cc1C)c1c[nH]c2ccccc12 | / | -2 | / | / | / | /
Cc1cc(=O)oc2c(C)c(OC(C)C(=O)N3CC[C@@]4(O)CCCC[C@H]4C3)ccc12 (stereo partly drawn) | 18 | / | 24 | -21 | 3 | 2
CCCC(C)NC(=O)CN1C(=O)c2cccc3cccc1c23 (stereo not drawn) | -1 | 6 | 1 | -13 | 1 | -6
CC1CN(C(C)CO)C(=O)c2cccc(NS(=O)(=O)c3ccccc3)c2OC1CN(C)C(=O)Nc1ccc2c(c1)OCO2 (stereo not drawn) | / | 12 | / | / | / | /
Cc1noc(C)c1C=NNc1ccccn1 | / | -7 | / | / | / | /
CCOC(=O)C(=NO)C1=NC(C)(C)Cc2ccccc21 | / | 6 | / | / | / | /
O=C(Nc1cccc(C(=O)O)c1)/C(=C\c1ccc2c(c1)OCO2)NC(=O)c1ccccc1Br | 36* | / | -1 | / | 0 | 2
CCc1cc(=O)oc2cc(C)cc(OC(=O)c3ccco3)c12 | 3 | 8 | 0 | -20 | 6 | -1
CC1CC(=Cc2ccc(N)cc2)C(=O)O1 (stereo not drawn) | 35* | 20 | -1 | -22 | 4 | -6
O=C(O)c1ccc(-c2ccc(/C=N/Nc3ccc([N+](=O)[O-])cc3)o2)cc1 | 52* | / | -18 | -46 | -16 | 0
CCCCc1cc(=O)oc2cc(C)cc(O)c12 | -2 | 11 | 0 | 7 | -9 | 2
